# Key:
# Test in all cases: DAPPL (digital affinity profiling via proximity ligation, sequencing); 10 mM Tris-HCl pH 7.5, 50 mM NaCl, 1 mM DTT, 4% glycerol, room temperature, 30 min; GST-TFs on glutathione beads, 16-mer random dsDNA library, 0.1% formaldehyde crosslink after washing; high values mean tight binding
# FLI1 = biological target: T1, FLI1 (Homo sapiens, UniProt Q01543 1-452); settings: protein: recombinant; tags: N-terminal GST; dsDNA, one strand shown
# T1 sequence: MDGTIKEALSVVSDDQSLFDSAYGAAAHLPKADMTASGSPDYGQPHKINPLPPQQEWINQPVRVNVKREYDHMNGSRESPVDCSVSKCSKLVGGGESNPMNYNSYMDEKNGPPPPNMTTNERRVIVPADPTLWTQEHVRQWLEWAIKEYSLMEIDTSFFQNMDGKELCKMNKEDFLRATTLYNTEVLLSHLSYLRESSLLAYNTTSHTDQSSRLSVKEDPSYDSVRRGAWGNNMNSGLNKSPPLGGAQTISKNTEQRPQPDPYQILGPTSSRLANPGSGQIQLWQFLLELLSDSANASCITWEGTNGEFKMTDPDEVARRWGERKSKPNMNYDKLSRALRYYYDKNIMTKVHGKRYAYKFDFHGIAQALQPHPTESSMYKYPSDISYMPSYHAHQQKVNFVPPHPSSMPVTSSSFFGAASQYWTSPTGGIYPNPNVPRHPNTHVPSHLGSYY
# Summary of the method: (§1)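 A tag-only sample was pooled with DNA-barcoded human transcription factors that had been expressed in yeast as GST fusions and captured on glutathione beads. The pools were incubated for 30 min at room temperature with 200 nmole of a random double-stranded 16-mer DNA library in Tris/NaCl/DTT/glycerol buffer, then washed, crosslinked with 0.1% formaldehyde, proximity-ligated (BsaI/T4 ligase, 1 h, 37 °C), PCR-amplified and sequenced on an Illumina NextSeq500. Binding signal is each hexamer's read frequency for a factor divided by its frequency for the tag-only sample.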
# ELK1 = biological target: T2, ELK1 (Homo sapiens, UniProt P19419 1-428); settings: protein: recombinant; tags: N-terminal GST; dsDNA, one strand shown
# T2 sequence: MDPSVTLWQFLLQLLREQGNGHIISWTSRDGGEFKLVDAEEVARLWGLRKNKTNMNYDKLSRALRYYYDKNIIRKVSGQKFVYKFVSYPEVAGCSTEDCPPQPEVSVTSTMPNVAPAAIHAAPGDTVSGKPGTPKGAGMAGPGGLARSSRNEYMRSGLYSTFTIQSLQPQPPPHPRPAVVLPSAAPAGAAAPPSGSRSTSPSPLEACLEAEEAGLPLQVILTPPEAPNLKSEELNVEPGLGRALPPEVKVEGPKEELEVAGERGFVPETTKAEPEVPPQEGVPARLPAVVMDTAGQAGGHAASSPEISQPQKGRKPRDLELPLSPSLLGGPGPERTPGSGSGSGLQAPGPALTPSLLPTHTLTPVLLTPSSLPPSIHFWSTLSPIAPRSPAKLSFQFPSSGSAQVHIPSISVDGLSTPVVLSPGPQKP
# Summary of the method: as §1
# GABPA = biological target: T3, GABPA (Homo sapiens, UniProt Q06546 1-454); settings: protein: recombinant; tags: N-terminal GST; dsDNA, one strand shown
# T3 sequence: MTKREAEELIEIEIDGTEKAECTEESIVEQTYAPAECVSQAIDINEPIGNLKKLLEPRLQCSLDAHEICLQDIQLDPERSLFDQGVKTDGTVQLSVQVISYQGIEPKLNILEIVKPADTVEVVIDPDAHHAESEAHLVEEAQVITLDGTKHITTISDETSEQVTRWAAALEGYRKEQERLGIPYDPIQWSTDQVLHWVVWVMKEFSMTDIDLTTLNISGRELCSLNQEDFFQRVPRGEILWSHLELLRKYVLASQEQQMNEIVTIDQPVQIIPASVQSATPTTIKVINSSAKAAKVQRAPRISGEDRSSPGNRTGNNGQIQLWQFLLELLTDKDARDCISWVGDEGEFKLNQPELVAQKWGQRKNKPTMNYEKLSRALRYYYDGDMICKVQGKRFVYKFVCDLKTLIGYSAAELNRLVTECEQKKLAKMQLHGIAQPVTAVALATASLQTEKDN
# Summary of the method: as §1
# ERG = biological target: T4, ERG (Homo sapiens, UniProt P11308 1-479); settings: protein: recombinant; tags: N-terminal GST; dsDNA, one strand shown
# T4 sequence: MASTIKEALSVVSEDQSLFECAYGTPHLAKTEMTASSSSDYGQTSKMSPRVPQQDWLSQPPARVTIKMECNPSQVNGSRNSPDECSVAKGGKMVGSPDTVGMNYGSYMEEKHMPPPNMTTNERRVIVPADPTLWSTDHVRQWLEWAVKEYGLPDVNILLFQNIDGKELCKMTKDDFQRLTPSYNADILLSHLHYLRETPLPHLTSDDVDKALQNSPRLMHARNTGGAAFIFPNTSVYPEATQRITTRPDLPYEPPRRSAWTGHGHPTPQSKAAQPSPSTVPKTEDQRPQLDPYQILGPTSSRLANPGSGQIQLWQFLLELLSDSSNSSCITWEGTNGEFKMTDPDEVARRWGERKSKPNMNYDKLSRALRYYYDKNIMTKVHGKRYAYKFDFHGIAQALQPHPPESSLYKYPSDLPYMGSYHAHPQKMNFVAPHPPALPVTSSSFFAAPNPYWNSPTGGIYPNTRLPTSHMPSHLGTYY
# Summary of the method: as §1
# ELF1 = ELF1 (Homo sapiens, UniProt P32519 1-619); settings: protein: recombinant; tags: N-terminal GST; dsDNA, one strand shown
# Chain of ELF1 (P32519 whole entry): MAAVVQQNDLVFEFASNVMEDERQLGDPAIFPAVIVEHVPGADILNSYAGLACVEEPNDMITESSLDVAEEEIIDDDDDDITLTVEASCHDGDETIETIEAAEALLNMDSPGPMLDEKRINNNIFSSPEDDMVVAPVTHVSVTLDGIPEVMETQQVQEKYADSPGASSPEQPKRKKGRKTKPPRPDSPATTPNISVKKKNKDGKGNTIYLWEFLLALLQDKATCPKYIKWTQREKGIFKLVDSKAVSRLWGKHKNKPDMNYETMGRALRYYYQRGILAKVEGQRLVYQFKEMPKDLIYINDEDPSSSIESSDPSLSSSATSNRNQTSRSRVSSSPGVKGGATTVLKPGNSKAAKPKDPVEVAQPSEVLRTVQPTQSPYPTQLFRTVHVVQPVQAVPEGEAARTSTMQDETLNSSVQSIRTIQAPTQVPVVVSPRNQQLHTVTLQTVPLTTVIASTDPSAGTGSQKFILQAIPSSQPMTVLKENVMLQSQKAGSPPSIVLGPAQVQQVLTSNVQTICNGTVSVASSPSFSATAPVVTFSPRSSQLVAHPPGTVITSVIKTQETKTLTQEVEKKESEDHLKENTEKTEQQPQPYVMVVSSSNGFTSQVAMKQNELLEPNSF
# Summary of the method: as §1
# EHF = biological target: T5, EHF (Homo sapiens, UniProt Q9NZC4 1-300); settings: protein: recombinant; tags: N-terminal GST; dsDNA, one strand shown
# T5 sequence: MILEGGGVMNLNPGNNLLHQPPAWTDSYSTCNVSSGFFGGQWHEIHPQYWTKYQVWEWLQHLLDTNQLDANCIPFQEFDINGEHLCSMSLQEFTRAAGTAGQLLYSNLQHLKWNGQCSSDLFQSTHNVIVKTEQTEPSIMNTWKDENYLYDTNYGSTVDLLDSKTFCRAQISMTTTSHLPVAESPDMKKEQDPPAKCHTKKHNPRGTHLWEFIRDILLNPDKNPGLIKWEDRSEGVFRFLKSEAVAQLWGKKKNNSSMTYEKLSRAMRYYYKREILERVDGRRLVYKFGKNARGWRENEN
# Summary of the method: as §1
# SPI1 = SPI1 (Homo sapiens, UniProt P17947 1-270); settings: protein: recombinant; tags: N-terminal GST; dsDNA, one strand shown
# Summary of the method: as §1
# SPIB = SPIB (Homo sapiens, UniProt Q01892 1-262); settings: protein: recombinant; tags: N-terminal GST; dsDNA, one strand shown
# Chain of SPIB (Q01892 whole entry): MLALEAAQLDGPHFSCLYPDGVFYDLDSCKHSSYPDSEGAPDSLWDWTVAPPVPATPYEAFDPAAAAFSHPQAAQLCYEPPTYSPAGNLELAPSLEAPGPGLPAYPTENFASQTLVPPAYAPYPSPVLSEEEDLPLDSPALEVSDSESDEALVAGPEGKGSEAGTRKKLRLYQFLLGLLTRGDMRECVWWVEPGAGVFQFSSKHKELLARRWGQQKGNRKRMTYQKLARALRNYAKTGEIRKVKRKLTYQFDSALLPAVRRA
# Summary of the method: as §1
# ELK3 = biological target: T6, ELK3 (Homo sapiens, UniProt P41970 1-407); settings: protein: recombinant; tags: N-terminal GST; dsDNA, one strand shown
# T6 sequence: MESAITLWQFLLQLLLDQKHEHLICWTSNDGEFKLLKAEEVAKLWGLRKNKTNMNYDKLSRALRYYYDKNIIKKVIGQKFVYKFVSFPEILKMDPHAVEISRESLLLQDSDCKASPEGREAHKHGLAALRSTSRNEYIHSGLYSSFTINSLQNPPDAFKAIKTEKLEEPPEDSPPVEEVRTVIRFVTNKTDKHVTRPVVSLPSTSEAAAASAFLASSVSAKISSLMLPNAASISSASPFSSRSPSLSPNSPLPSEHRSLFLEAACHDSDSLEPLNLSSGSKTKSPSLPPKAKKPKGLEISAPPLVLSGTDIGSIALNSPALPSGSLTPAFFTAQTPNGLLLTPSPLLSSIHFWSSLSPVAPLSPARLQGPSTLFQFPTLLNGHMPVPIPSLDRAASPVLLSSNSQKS
# Summary of the method: as §1
# FEV = biological target: T7, FEV (Homo sapiens, UniProt Q99581 1-238); settings: protein: recombinant; tags: N-terminal GST; dsDNA, one strand shown
# T7 sequence: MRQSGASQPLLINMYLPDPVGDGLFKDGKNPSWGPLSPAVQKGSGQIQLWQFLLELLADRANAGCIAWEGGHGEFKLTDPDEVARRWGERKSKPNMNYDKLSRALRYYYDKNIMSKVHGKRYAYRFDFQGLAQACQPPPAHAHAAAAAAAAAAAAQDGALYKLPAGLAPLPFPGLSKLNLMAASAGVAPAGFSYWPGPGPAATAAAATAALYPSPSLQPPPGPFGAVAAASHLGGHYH
# Summary of the method: as §1
# ETV5 = ETV5 (Homo sapiens, UniProt P41161 1-510); settings: protein: recombinant; tags: N-terminal GST; dsDNA, one strand shown
# Chain of ETV5 (P41161 whole entry): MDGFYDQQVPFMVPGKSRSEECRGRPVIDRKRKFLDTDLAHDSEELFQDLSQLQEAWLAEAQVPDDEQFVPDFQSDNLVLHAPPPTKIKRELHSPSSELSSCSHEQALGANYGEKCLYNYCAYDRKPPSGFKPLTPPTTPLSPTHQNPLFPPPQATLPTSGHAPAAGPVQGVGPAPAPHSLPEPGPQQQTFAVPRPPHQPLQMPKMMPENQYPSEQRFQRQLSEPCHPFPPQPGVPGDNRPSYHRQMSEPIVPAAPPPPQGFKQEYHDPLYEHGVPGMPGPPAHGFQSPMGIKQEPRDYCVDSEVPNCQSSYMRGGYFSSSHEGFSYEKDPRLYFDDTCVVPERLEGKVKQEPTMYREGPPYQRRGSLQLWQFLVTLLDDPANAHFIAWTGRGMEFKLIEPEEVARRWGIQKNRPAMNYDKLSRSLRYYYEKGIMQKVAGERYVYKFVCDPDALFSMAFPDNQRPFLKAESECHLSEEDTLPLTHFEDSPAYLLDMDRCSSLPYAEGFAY
# Summary of the method: as §1
# HSF1 = HSF1 (Homo sapiens, UniProt Q00613 1-529); settings: protein: recombinant; tags: N-terminal GST; chain copies: 3; dsDNA, one strand shown
# Chain of HSF1 (Q00613 whole entry): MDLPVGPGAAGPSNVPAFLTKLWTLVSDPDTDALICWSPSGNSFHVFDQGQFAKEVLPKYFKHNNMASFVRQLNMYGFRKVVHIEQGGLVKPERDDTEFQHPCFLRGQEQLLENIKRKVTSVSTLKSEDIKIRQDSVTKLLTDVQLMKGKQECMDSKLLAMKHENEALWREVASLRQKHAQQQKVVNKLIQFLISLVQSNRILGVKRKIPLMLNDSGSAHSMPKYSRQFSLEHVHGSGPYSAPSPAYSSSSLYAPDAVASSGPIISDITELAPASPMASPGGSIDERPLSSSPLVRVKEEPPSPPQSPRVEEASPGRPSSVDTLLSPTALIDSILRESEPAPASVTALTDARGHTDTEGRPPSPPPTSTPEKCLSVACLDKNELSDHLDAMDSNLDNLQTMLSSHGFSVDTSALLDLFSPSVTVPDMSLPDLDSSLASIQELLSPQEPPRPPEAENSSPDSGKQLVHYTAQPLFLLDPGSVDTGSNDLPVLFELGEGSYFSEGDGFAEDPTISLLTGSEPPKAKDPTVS
# Summary of the method: as §1
# SPIC = biological target: T8, SPIC (Homo sapiens, UniProt Q8N5J4 1-248); settings: protein: recombinant; tags: N-terminal GST; dsDNA, one strand shown
# T8 sequence: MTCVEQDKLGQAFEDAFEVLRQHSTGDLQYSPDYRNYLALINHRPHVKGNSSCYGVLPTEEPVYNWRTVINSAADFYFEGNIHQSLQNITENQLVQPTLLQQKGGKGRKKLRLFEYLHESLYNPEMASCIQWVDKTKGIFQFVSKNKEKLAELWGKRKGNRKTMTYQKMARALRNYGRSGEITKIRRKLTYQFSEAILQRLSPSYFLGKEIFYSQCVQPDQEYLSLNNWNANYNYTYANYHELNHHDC
# Summary of the method: as §1
# ELF4 = ELF4 (Homo sapiens, UniProt Q99607 1-663); settings: protein: recombinant; tags: N-terminal GST; dsDNA, one strand shown
# Chain of ELF4 (Q99607 whole entry): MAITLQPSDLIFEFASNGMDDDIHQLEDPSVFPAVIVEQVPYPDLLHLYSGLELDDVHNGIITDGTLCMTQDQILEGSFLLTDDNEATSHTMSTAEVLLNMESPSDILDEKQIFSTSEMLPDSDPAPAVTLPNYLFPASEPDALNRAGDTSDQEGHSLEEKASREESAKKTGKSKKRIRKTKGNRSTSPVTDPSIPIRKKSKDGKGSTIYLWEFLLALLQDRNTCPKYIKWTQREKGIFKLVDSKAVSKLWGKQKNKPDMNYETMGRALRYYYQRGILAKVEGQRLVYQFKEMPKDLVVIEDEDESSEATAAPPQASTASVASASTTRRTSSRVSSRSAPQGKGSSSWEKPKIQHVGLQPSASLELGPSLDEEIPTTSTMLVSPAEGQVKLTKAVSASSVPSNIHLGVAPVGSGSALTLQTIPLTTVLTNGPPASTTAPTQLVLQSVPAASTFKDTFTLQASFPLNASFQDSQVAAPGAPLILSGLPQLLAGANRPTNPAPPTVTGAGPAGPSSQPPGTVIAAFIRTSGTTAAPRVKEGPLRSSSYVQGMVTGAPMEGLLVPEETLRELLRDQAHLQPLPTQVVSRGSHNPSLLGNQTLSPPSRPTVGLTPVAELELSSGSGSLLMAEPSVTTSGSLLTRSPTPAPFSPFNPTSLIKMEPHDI
# Summary of the method: as §1
# ELK4 = biological target: T9, ELK4 (Homo sapiens, UniProt P28324-2 1-405); settings: protein: recombinant; tags: N-terminal GST; dsDNA, one strand shown
# T9 sequence: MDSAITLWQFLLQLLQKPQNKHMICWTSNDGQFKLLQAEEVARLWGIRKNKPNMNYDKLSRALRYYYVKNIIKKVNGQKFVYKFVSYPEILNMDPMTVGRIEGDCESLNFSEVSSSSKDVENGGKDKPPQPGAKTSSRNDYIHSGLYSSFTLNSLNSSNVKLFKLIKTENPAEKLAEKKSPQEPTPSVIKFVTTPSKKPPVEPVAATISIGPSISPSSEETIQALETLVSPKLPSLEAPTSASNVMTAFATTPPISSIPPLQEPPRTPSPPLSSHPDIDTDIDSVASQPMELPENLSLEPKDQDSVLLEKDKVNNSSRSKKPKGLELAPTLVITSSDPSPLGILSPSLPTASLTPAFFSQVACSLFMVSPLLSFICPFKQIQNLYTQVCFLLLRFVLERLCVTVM
# Summary of the method: as §1
# ETV2 = biological target: T10, ETV2 (Homo sapiens, UniProt O00321 1-342); settings: protein: recombinant; tags: N-terminal GST; dsDNA, one strand shown
# T10 sequence: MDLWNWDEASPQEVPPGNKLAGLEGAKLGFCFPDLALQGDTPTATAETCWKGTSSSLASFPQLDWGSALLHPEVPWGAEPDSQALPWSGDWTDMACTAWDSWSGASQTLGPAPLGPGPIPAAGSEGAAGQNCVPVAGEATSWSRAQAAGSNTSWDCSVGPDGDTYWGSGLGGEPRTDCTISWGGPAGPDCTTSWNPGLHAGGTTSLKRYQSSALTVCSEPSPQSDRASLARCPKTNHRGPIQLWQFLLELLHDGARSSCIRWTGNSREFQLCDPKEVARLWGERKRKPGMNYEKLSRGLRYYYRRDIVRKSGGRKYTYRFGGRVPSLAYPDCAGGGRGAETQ
# Summary of the method: as §1
# ELF3 = biological target: T11, ELF3 (Homo sapiens, UniProt P78545 1-371); settings: protein: recombinant; tags: N-terminal GST; dsDNA, one strand shown
# T11 sequence: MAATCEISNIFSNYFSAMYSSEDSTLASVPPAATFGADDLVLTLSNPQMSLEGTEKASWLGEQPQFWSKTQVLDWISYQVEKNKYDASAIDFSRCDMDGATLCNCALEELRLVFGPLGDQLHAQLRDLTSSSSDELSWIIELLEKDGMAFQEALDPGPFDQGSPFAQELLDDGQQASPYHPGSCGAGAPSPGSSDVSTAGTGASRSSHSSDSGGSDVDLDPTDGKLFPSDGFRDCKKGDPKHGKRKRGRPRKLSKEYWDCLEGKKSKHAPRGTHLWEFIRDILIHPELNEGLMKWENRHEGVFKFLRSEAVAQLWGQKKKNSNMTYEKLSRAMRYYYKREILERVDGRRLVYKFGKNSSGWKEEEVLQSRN
# Summary of the method: as §1
# CRX = CRX (Homo sapiens, UniProt O43186 1-299); settings: protein: recombinant; tags: N-terminal GST; dsDNA, one strand shown
# Chain of CRX (O43186 whole entry): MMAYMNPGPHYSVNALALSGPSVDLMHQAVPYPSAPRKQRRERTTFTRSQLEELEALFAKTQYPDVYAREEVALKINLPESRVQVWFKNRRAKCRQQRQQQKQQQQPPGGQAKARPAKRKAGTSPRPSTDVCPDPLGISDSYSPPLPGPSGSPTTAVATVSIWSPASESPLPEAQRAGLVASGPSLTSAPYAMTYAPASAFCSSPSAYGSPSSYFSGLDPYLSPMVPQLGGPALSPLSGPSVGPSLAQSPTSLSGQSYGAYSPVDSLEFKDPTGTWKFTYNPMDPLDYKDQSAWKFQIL
# Summary of the method: as §1
# ETV1 = ETV1 (Homo sapiens, UniProt P50549 1-477); settings: protein: recombinant; tags: N-terminal GST; dsDNA, one strand shown
# Chain of ETV1 (P50549 whole entry): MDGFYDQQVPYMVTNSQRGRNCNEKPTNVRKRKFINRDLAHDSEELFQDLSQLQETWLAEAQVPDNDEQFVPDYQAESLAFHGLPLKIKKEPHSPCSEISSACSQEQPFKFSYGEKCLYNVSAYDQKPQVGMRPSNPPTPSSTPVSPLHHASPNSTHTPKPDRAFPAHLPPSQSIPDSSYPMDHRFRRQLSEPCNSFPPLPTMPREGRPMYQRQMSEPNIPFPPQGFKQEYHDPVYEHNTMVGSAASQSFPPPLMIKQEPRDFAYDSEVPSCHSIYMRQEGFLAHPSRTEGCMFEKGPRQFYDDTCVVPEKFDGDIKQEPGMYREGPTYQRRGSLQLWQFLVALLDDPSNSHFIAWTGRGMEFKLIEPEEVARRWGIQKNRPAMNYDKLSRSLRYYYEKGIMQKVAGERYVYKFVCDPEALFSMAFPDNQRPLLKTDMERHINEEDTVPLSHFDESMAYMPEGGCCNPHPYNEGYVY
# Summary of the method: as §1
sequence,measurement,setting,value
TTCCAA,binding signal,FLI1,"1.39 fold enrichment (6-mer frequency, TF over GST control)"
same,binding signal,ELK1,"1.19 fold enrichment (6-mer frequency, TF over GST control)"
same,binding signal,GABPA,"1.34 fold enrichment (6-mer frequency, TF over GST control)"
same,binding signal,ERG,"1.26 fold enrichment (6-mer frequency, TF over GST control)"
same,binding signal,ELF1,"1.31 fold enrichment (6-mer frequency, TF over GST control)"
same,binding signal,EHF,"1.26 fold enrichment (6-mer frequency, TF over GST control)"
same,binding signal,SPI1,"1.11 fold enrichment (6-mer frequency, TF over GST control)"
same,binding signal,SPIB,"1.29 fold enrichment (6-mer frequency, TF over GST control)"
same,binding signal,ELK3,"1.26 fold enrichment (6-mer frequency, TF over GST control)"
same,binding signal,FEV,"1.26 fold enrichment (6-mer frequency, TF over GST control)"
same,binding signal,ETV5,"1.18 fold enrichment (6-mer frequency, TF over GST control)"
same,binding signal,HSF1,"1.47 fold enrichment (6-mer frequency, TF over GST control)"
same,binding signal,SPIC,"1.31 fold enrichment (6-mer frequency, TF over GST control)"
same,binding signal,ELF4,"1.27 fold enrichment (6-mer frequency, TF over GST control)"
same,binding signal,ELK4,"1.31 fold enrichment (6-mer frequency, TF over GST control)"
same,binding signal,ETV2,"1.29 fold enrichment (6-mer frequency, TF over GST control)"
same,binding signal,ELF3,"1.16 fold enrichment (6-mer frequency, TF over GST control)"
same,binding signal,CRX,"1.39 fold enrichment (6-mer frequency, TF over GST control)"
same,binding signal,ETV1,"1.21 fold enrichment (6-mer frequency, TF over GST control)"

# Reference: article PMC7862700, “An all-to-all approach to the identification of sequence-specific readers for epigenetic DNA modifications on cytosine”
